Source: PubChem BioAssay (NCI)
Compounds without any hit were thinned out: in the full panel of roughly 83,000, 20% have a hit.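 Single-concentration screen, 48 h exposure, 96-well plates. Endpoint: percent growth. Below 10 = active.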 The source made the active and inactive calls.

Experiments:
Experiment in all cases: NCI-60 one-dose screen, 48 h (100 = growth as untreated, 0 = no growth, -100 = all killed)
Settings in all cases: 10 µM unless noted
[1] = tested on: SR leukemia
[2] = tested on: RPMI-8226 leukemia
[3] = tested on: OVCAR-8 ovarian
[4] = tested on: OVCAR-5 ovarian
[5] = tested on: OVCAR-4 ovarian
[6] = tested on: SK-OV-3 ovarian
[7] = tested on: IGROV1 ovarian
[8] = tested on: OVCAR-3 ovarian
[9] = tested on: HS 578T breast
[10] = tested on: NCI/ADR-RES ovarian

Measured: growth

C=C[C@@]1(C)CC(=O)[C@@H](C(C)(C)c2cn(C)c3ccc(Br)cc23)C[C@@H]1O[Si](C)(C)C(C)(C)C
inactive: [1] 103% | [2] 87.5% | [3] 101% | [4] 106% | [5] 94.2% | [6] 115% | [7] 112% | [8] 103% | [9] 112% | [10] 101%

O=C1CCC(C(=O)N/N=C/c2cc(F)ccc2F)N1 (stereo not given)
inactive: [1] 109% | [2] 103% | [3] 101% | [4] 106% | [5] 97.6% | [6] 108% | [7] 102% | [8] 102% | [9] 99.1% | [10] 106%

CCN(CC)CCCNc1cc(OC)c(OC)c2cccnc12
active: [5] -10.1%
inactive: [1] 41.5% | [2] 74.4% | [3] 65.1% | [4] 112% | [6] 56.3% | [7] 35.4% | [8] 30.9% | [9] 74.3% | [10] 76.6%

Cc1ccc(OCCOCCOCCOCCOCCOc2ccc(C)n(O)c2=S)c(=S)n1O
active: [1] 4.81% | [10] 1.54%
inactive: [2] 11.5% | [3] 14.1% | [4] 41.7% | [5] 22.7% | [6] 10.2% | [7] 15.5% | [8] 29.6% | [9] 45.8%

CN(C)c1ccc(C(=S)c2ccc(N(C)C)cc2)cc1
inactive: [1] 33.2% | [2] 83.1% | [3] 88.5% | [4] 94.8% | [5] 83% | [6] 82.4% | [7] 59.3% | [8] 80.7% | [9] 94.1% | [10] 28.7%

O=Nc1ccc(NC(=O)Nc2ccc([N+](=O)[O-])cc2)cc1
inactive: [1] 81.1% | [2] 44.1% | [3] 91.5% | [4] 122% | [5] 87.1% | [6] 102% | [7] 99.5% | [8] 98.4% | [9] 91.6% | [10] 91.6%

COc1cc2ncnc(Nc3ccc(F)c(Cl)c3)c2cc1OCC(=O)N1CCOCC1
inactive: [1] 89.3% | [2] 91% | [3] 87.2% | [4] 74.1% | [5] 82.7% | [6] 17.4% | [7] 45.6% | [8] 79.7% | [9] 96.7% | [10] 81.9%

COc1cc(C=C2C(=O)NC(=S)NC2=O)cc(CN2CCCC2)c1O
inactive: [1] 107% | [2] 106% | [3] 108% | [4] 106% | [5] 119% | [6] 94.4% | [7] 106% | [8] 111% | [9] 106% | [10] 108%

Nc1c(Cl)cc(/C=C2\C=Cc3ccccc32)cc1Cl
inactive: [1] 93.9% | [2] 107% | [3] 104% | [4] 102% | [5] 107% | [6] 102% | [7] 103% | [8] 111% | [9] 115% | [10] 101%

Cc1ccc2cnc(N)c(C#Cc3cc(C(=O)Nc4ccc(CN5CCN(C)CC5)c(C(F)(F)F)c4)cnc3C)c2c1
active: [1] -36.1% | [2] -40.6% | [4] -59.1% | [9] -12.4%
inactive: [3] 48.4% | [5] 37.6% | [6] 50.5% | [7] 11% | [8] 32.4% | [10] 22.8%

Cc1ccc(S(=O)(=O)N2CCCN(c3nc(-c4ccccc4)nc4nc(-c5ccccc5)oc34)CC2)cc1
inactive: [1] 92.2% | [2] 89.6% | [3] 95.4% | [4] 105% | [5] 103% | [6] 107% | [7] 90.2% | [8] 114% | [9] 103% | [10] 102%

CN(C)Cc1ccc(NC(=O)c2cncc(C#Cc3cnc(N)c4ncccc34)c2)cc1C(F)(F)F
active: [1] -4.79% | [2] -40.4% | [3] -32.8% | [4] -84.8% | [5] -60.1%
inactive: [6] 105% | [7] 70.8% | [8] 102% | [9] 70.5% | [10] 72.4%

Oc1c(I)cc(I)cc1CN(Cc1ccccn1)Cc1ccccn1
inactive: [2] 16.1% | [3] 10.1% | [4] 55.1% | [5] 26.4% | [6] 25.8% | [7] 15.3% | [8] 30.8% | [9] 38.9%
active: [1] 9.92% | [10] 0.252%

N#Cc1nn(-c2cc(=O)[nH]c3ccc(Br)cc23)c(N)c1C#N
inactive: [3] 96% | [4] 103% | [5] 81.6% | [6] 69.1% | [7] 90.5% | [8] 103% | [9] 88.6% | [10] 102%
active: [1] -14.2% | [2] -29.7%

C[N+]1=C(/C=C/c2ccccc2Cl)C(C)(C)c2ccccc21
inactive: [1] 18.2% | [2] 66.9% | [3] 90.8% | [4] 100% | [5] 96.1% | [6] 94.3% | [7] 90.6% | [8] 78.3% | [9] 102% | [10] 101%

COC(=O)c1sccc1-c1cc(O)c(C(=O)Nc2ccccc2)s1
inactive: [1] 92.8% | [2] 93.4% | [3] 101% | [4] 117% | [5] 89.7% | [6] 78.3% | [7] 95% | [8] 96.2% | [9] 103% | [10] 93.2%

Fc1ccc(/C=C/[C@@H]2C[C@@H](F)CCO2)cc1
inactive: [1] 61.1% | [2] 67.6% | [3] 98.4% | [4] 89.7% | [5] 119% | [6] 102% | [7] 103% | [8] 113% | [9] 84.8% | [10] 103%

COc1cccc(-c2cn3nc(-c4cn(C)c5ccccc45)sc3n2)c1
inactive: [1] 24.9% | [2] 97% | [3] 101% | [4] 91.4% | [5] 93.6% | [6] 93.6% | [7] 92.8% | [8] 99.2% | [9] 85.7% | [10] 94.3%

O=[N+]([O-])c1ccccc1Sc1ccccc1[N+](=O)[O-]
inactive: [1] 104% | [2] 95.4% | [3] 102% | [4] 93.1% | [5] 95.9% | [6] 90.9% | [7] 105% | [8] 92.4% | [9] 95.8% | [10] 96.2%

CC(C)c1ccc2c(c1)CC[C@H]1[C@](C)(C(=O)OCC#CCN3CCCC3)CCC[C@]21C
inactive: [1] 52.5% | [2] 47.5% | [3] 89% | [4] 85.8% | [5] 64.4% | [6] 88.4% | [7] 90.5% | [8] 77.6% | [9] 87.6% | [10] 82.2%

CCSc1ccnc(N)n1
inactive: [1] 153% | [2] 114% | [3] 108% | [4] 104% | [5] 111% | [6] 110% | [7] 96.7% | [8] 97.3% | [9] 117% | [10] 109%

COC(=O)/C=C1/SC(=Nc2ccc(F)cc2)N(CCc2c[nH]c3ccc(O)cc23)C1=O
inactive: [3] 26.1% | [4] 76.3% | [5] 30.3% | [6] 80.8% | [7] 24.6% | [8] 21.5% | [9] 37.4% | [10] 32.7%
active: [1] -4.72% | [2] 4.11%

COc1ccc2[nH]cc(-c3nonc3-c3c[nH]c4ccc(Br)cc34)c2c1
inactive: [1] 35.4% | [2] 52.7% | [3] 48.7% | [4] 47.7% | [5] 50.1% | [6] 56.3% | [7] 65.3% | [8] 62.6% | [9] 55.1% | [10] 39.9%

C#Cc1cccc(Nc2ncnc3cc(NC(=O)CCl)ccc23)c1
active: [1] -37.5% | [2] -43.7% | [3] -11.7% | [4] -91% | [5] -60.1% | [6] -0.177% | [7] -56.6% | [8] -88.7% | [9] -2.33% | [10] -28.6%

N#Cc1c(-c2ccc(Br)cc2)nc2c(N=Nc3ccc(S(N)(=O)=O)cc3)c(N)nn2c1N
inactive: [1] 41.2% | [3] 46.6% | [4] 72.3% | [5] 61.2% | [6] 82.8% | [7] 40.9% | [8] 55.3% | [9] 45.1% | [10] 97%
active: [2] -13.6%
